According to PubChem BioAssay:
The source made the active and inactive calls. No rule for the calls is given here. Where a SMILES comes first, the peptide text is derived from it. The star is where a group is joined. Boc = CC(C)(C)OC(=O)*

What follows are molecules tested against Lethal factor (Bacillus anthracis) (UniProt P15917) (assay: Lethal factor protease inhibitors, Bacillus anthracis, multiplex microsphere cleavage assay, validation set (AID 588461)). Details: flow cytometry, at 10 µM, stronger effect = higher value.

Structure (SMILES) | inhibition
CN1CCN(C2=Nc3cc(Cl)ccc3Nc3ccccc32)CC1 | -6.6% (inactive)
CC[N+](C)(C)c1cccc(O)c1 | 0.7% (inactive)
Cc1ccc(C(=O)O)cc1NC(=O)c1cccs1 | 2% (inactive)
CC(C)Oc1ccc(C(CC(=O)O)c2ccc(F)cc2)cc1 (centres undefined) | 0.9% (inactive)
Cc1cc(-c2nn(-c3ccccc3F)cc2CN2CCCC(O)C2)c(C)s1 (centres undefined) | -0.9% (inactive)
COc1ccc2[nH]c3c(c2c1)CCNC3C1CC=C(C)CC1 (centres undefined) | 3.8% (inactive)
CC(C)(C)OC(=O)N1CCCC1C(=O)NC(Cc1ccccc1)C(=O)O (stereo not drawn) (Boc-Pro-Phe-OH; configuration not given here) | -0.3% (inactive)
O=C(/C=C/c1c[nH]c2ccccc12)c1cccc2ccccc12 | -6.2% (inactive)
CC(C)C[C@H]1C(=O)N2CCC[C@H]2[C@]2(O)O[C@](NC(=O)[C@@H]3C=C4c5cccc6[nH]c(Br)c(c56)CC4N(C)C3)(C(C)C)C(=O)N12 (some centres undefined) | -5.6% (inactive)
COc1ccc(C)cc1S(=O)(=O)Nc1ccc(F)cc1 | 0.5% (inactive)
CC12CCC(C(=O)NCc3ccccn3)(OC1=O)C2(C)C (centres undefined) | 3% (inactive)
CCC(=O)c1ccc(O)cc1 | -1.2% (inactive)
Cc1cccc(C)c1NS(=O)(=O)c1ccc(NC(=O)c2ccc(Cl)c([N+](=O)[O-])c2)cc1 | 0.9% (inactive)
O=C(NCCN1CCCCC1)c1c(O)c2ccccc2[nH]c1=O | -3.9% (inactive)
S=C(NCc1ccccc1)NCc1cccc(CNC(=S)NCc2ccccc2)c1 | -2.4% (inactive)
Cc1cccc2c1CC(C)(C)N/C2=C\C(N)=O | -3.4% (inactive)
Cc1ccc2nc(C)c3c(c2c1)OC(C(C)(Cl)Br)C3 (centres undefined) | 3.2% (inactive)
O=C(CNC(=O)OCc1ccccc1)NC1CCCCCC1 | -3.4% (inactive)
O=C(c1cc2cc(Br)ccc2o1)N1CCCCC1 | 8.5% (inactive)
COC(=O)c1cc(-c2ccc(OC)c(OC)c2)on1 | 0.1% (inactive)

Structure (SMILES) | inhibition
CC(=O)NC(Cc1ccccc1)C(=O)OCC(=O)c1ccccc1 (centres undefined) | -3.3% (inactive)
Cc1cc(C)cc(Nc2nc3c([nH]2)c(=O)n(C)c(=O)n3C)c1 | 4.9% (inactive)
Cc1ccc2nc3c(cc(C(=O)NCC4CCCO4)c(=N)n3CCCOC(C)C)c(=O)n2c1 (centres undefined) | -4% (inactive)
COc1cc(C(=O)NCCc2c[nH]c3ccccc23)ccc1OCc1c(C)noc1C | 0.2% (inactive)
CC(=O)N1CCN(c2ccc(OC[C@H]3CO[C@](Cn4ccnc4)(c4ccc(Cl)cc4Cl)O3)cc2)CC1 | -3.1% (inactive)
Cc1oc2cc(O)ccc2c(=O)c1Oc1ccccc1Br | -0.7% (inactive)
COc1ccc(N2C(=O)[C@@H]3Cc4ccccc4CN3C2=O)cc1 | -0.7% (inactive)
O=C(CCCN1C(=O)/C(=C\c2cccs2)SC1=S)Nc1ccccn1 | 18.8% (inactive)
O=c1c2[nH]c3ccccc3c2ncn1CCC1=CCCCC1 | -3.1% (inactive)
CCCN1CCC(NC(=O)Nc2ccc(Br)cc2)CC1 | -2% (inactive)
CCOc1ccc(C(=O)C(C)=O)c(OCC)c1 | 7.8% (inactive)
O=C(Cc1ccccc1)NCC(=O)OCC(=O)c1ccccc1Cl | -9.6% (inactive)
CN1CCCN(C(c2ccccc2)c2ccc(Cl)cc2)CC1 (centres undefined) | -8.8% (inactive)
COC(=O)C1=CN(Cc2cccs2)C=C(C(=O)OC)C1c1cccc(Cl)c1 | -4% (inactive)
O=C(O)c1cc(-c2ccccc2)nc2ccccc12 | -9.8% (inactive)
O=c1ccn([C@@H]2O[C@H](CO)[C@@H](O)[C@H]2O)c(=O)[nH]1 | 1.9% (inactive)
CC(C)=CCCC(C)CN1CCC(N2CCC(C(=O)N3CCCC3)CC2)CC1 (centres undefined) | -1.1% (inactive)
O=C(O)c1ccc(-c2ccc(O)c(F)c2)cc1 | 0.4% (inactive)
Nc1ccc(S(=O)(=O)c2ccc(N)cc2)cc1 | 4.9% (inactive)
